# According to PubChem BioAssay:
# Results filed as inconclusive are left out. Calls of active or inactive are those of the source. Unless noted, cut-off not given; nearly all actives show AC50 up to about 26 µM.
# Experiments:
# [1] = viability loss in pontine glioma line – cell-based, SU-DIPG-XVII, MIPE5.0, CellTiter-Glo, qHTS, dose response (AID 1347060); conditions: CellTiter-Glo ATP luminescence;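 on AC50: cells exposed to compound for 48 hours before viability readout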
# [2] = viability loss in pontine glioma line – cell-based, SU-DIPG-XIII, MIPE5.0, CellTiter-Glo, qHTS, dose response (AID 1347064; cut-off not given, nearly all actives have AC50 up to about 23 µM;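 on AC50: cells exposed to compound for 48 hours before the viability read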); conditions: CellTiter-Glo ATP luminescence
# [3] = molecular target: NAD(+) hydrolase SARM1 (Homo sapiens) (UniProt Q6SZW1); assay: blocking NAD cleavage by SARM1 SAM-TIR – cell lysate, NAD-Glo luminescence (AID 1508614;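 active means compound whose remaining NAD level is above about 45 nM, limit read from the data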); conditions: SAM-TIR HEK293T lysate NADase, at 1 µM, stronger effect = higher value
# Sequence of NAD(+) hydrolase SARM1 (Homo sapiens) (Q6SZW1 whole entry, looked up): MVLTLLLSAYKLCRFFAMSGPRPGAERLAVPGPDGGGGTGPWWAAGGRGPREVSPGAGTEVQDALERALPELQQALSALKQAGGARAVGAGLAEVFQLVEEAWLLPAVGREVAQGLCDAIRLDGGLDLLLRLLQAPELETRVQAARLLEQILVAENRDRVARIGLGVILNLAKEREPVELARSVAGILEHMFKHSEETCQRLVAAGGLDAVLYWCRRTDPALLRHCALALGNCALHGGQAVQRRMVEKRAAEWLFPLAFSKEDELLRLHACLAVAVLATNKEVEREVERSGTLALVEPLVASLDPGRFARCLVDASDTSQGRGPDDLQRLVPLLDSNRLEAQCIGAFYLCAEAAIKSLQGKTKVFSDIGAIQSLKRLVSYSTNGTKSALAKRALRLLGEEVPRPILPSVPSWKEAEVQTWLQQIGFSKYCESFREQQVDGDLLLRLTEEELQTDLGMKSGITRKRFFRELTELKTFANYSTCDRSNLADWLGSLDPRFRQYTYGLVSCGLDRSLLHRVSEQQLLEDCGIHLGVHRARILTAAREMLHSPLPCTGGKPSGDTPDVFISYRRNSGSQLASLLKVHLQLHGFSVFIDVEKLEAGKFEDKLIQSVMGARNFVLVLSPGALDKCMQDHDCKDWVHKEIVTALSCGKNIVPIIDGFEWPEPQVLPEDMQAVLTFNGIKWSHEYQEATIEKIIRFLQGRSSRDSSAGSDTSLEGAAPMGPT
# [4] = compounds altering viability of human ES cells (AID 493140; call rule not given here;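 further: cells exposed to compounds for four days before counting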); conditions: human embryonic stem cell survival screen; stronger effect = higher value
# [5] = molecular target: ATP-dependent translocase ABCB1 (Homo sapiens) (UniProt P08183); assay: P-glycoprotein substrate transport blockade – cell-based (AID 377; in the data active means fluorescence slope change above about 50%); conditions: MDR1-expressing cells, fluorescent substrate accumulation slope; stronger effect = higher value; concentration not given here
# Sequence of ATP-dependent translocase ABCB1 (Homo sapiens) (P08183 whole entry, looked up): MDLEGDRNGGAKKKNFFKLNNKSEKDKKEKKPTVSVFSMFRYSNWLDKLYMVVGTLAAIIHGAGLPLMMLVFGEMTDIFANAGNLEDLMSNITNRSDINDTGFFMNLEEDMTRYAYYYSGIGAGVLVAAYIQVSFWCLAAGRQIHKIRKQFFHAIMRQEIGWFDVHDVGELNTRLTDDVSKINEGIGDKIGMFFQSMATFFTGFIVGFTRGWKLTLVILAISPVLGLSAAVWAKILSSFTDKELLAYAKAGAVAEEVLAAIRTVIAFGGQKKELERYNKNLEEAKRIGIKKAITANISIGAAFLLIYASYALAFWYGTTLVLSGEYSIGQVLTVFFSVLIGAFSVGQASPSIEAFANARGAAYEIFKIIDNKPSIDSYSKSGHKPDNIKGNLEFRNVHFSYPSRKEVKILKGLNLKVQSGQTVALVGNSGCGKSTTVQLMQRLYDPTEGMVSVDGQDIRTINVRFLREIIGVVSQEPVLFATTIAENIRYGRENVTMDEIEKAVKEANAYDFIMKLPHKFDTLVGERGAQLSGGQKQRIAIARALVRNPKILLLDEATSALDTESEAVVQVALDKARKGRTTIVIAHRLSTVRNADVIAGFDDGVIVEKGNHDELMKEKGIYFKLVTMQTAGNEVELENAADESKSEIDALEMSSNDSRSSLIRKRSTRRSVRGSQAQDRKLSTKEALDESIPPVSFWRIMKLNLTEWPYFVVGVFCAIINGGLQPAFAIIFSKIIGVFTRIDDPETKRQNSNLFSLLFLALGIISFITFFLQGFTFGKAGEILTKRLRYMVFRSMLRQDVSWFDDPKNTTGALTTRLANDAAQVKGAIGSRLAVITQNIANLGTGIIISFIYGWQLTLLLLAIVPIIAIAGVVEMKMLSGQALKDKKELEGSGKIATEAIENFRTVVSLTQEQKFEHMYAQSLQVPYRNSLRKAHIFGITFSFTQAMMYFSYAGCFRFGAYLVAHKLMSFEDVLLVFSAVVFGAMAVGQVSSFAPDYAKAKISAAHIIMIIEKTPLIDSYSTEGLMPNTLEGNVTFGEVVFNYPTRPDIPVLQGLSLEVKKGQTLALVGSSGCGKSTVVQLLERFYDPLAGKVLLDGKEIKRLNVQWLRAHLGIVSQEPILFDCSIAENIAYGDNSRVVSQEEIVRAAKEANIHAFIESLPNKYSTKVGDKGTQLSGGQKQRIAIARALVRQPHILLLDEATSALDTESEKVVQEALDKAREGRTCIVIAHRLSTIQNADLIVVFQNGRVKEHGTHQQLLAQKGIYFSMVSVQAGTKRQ
# [6] = compounds altering HSF1 focus formation in cells – imaging, Selleck Cancer Library (AID 1347162; in the data active means plate-normalised HSF1 focus index below about 0.46); conditions: human cells, HSF1 nuclear foci imaging, at 10 µM; SSMD: measured here: HSF1 foci SSMD mean; cell count: measured here: cell number; plate-normalised HSF1 focus index: stronger effect = lower value
# [7] = molecular target: Mitogen-activated protein kinase 7 (Homo sapiens) (UniProt Q13164); assay: Gal4-ERK5 driven luciferase induction – cell-based, HTS, primary screen (AID 1508626;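 active means luciferase signal above three times the same-plate solvent-only control wells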;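 further: luciferase driven by Gal4-ERK5 fusion binding five Gal4 sites before minimal TATA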); conditions: HeLa Gal4-ERK5 transactivation, 18 h, at 5 µM, stronger effect = higher value
# Sequence of Mitogen-activated protein kinase 7 (Homo sapiens) (Q13164 whole entry, looked up, the tested form may be a part): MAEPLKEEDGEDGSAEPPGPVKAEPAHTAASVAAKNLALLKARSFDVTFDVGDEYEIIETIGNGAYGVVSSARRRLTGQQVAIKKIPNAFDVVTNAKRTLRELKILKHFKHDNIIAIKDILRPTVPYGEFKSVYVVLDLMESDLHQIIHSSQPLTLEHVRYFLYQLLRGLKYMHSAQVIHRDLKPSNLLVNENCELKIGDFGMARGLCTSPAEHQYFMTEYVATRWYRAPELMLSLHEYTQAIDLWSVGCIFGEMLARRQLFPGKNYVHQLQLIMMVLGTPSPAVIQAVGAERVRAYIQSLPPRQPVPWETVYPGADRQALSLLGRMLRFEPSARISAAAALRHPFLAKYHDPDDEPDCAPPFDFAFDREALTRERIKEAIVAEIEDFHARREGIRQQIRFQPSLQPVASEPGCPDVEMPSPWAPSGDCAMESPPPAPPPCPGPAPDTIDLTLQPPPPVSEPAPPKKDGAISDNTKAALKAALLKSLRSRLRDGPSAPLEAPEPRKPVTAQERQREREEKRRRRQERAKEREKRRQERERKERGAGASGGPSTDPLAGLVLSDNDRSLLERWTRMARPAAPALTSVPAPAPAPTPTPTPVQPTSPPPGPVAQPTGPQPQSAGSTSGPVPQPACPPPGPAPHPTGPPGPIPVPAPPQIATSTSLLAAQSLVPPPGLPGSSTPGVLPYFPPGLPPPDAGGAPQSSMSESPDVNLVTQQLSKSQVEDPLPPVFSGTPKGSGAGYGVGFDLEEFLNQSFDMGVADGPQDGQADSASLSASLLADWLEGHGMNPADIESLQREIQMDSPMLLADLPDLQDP
compound,measurement,setting,value
CCOC(=O)c1ccc(C#Cc2ccc3c(c2)C(C)(C)CCS3)nc1,AC50,[1],26.3 µM (active)
CC(=O)OCC(=O)[C@@]12N=C(C)O[C@@H]1C[C@H]1[C@@H]3CCC4=CC(=O)C=C[C@]4(C)[C@H]3[C@@H](O)C[C@@]12C,outcome,[1],inactive
same,outcome,[2],inactive
same,remaining NAD,[3],10 nM (inactive)
Cc1nnc(C(=O)NC(C)(C)c2nc(C(=O)NCc3ccc(F)cc3)c(O)c(=O)n2C)o1,outcome,[1],inactive
CN1CCCN=C1/C=C/c1cccs1,survival,[4],25.8 (inactive)
same,outcome,[1],inactive
COCCCN1CCC(NC(=O)c2cc(Cl)c(N)c3c2OCC3)CC1,outcome,[1],inactive
Cc1ccc(C(=O)c2cc(O)c(O)c([N+](=O)[O-])c2)cc1,outcome,[1],inactive
same,outcome,[2],inactive
c1cnc2cc3c(cc2n1)C1CNCC3C1,outcome,[1],inactive
same,outcome,[2],inactive
Clc1ccc(C(Cn2ccnc2)OCc2c(Cl)cccc2Cl)c(Cl)c1 (centres undefined),fluorescence slope change,[5],107% (active)
same,survival,[4],13.2 (inactive)
same,AC50,[1],23.5 µM (active)
same,AC50,[2],20.9 µM (active)
O=[N+]([O-])c1cncn1CCN1CCOCC1,outcome,[1],inactive
same,outcome,[2],inactive
CCCCc1oc2ccc(NS(C)(=O)=O)cc2c1C(=O)c1ccc(OCCCN(CCCC)CCCC)cc1,AC50,[1],13.2 µM (active)
same,AC50,[2],11.8 µM (active)
Cc1cc2c(cc1CC(=O)c1sccc1S(=O)(=O)Nc1onc(C)c1Cl)OCO2,outcome,[1],inactive
C[C@]12CCC(=O)C=C1[C@@H]1C[C@@H]1[C@H]1[C@@H]3[C@@H]4C[C@@H]4[C@@]4(CCC(=O)O4)[C@@]3(C)CC[C@@H]12,outcome,[1],inactive
same,outcome,[2],inactive
same,remaining NAD,[3],10 nM (inactive)
N=C(N)c1ccc2cc(OC(=O)c3ccc(N=C(N)N)cc3)ccc2c1,outcome,[2],inactive
Cc1ccccc1C(=O)Nc1ccc(C(=O)N2CCCC(O)c3cc(Cl)ccc32)c(C)c1 (centres undefined),outcome,[1],inactive
CC(C(=O)O)c1ccc2c(c1)CC(=O)c1ccccc1S2 (centres undefined),outcome,[1],inactive
same,outcome,[2],inactive
Cc1ccc(Nc2nccc(N(C)c3ccc4c(C)n(C)nc4c3)n2)cc1S(N)(=O)=O,AC50,[1],3.32 µM (active)
same,AC50,[2],3.72 µM (active)
same,SSMD,[6],1.61
same,cell count,[6],7340
same,plate-normalised HSF1 focus index,[6],1.1 (inactive)
CC1(C)CCC(C)(C)c2cc(NC(=O)c3ccc(C(=O)O)cc3)ccc21,outcome,[1],inactive
same,outcome,[2],inactive
CN(C)C(=O)COC(=O)Cc1ccc(OC(=O)c2ccc(N=C(N)N)cc2)cc1,outcome,[1],inactive
same,outcome,[2],inactive
CC(C)C[C@H](NC(=O)[C@H](CCc1ccccc1)NC(=O)CN1CCOCC1)C(=O)N[C@@H](Cc1ccccc1)C(=O)N[C@@H](CC(C)C)C(=O)[C@@]1(C)CO1,AC50,[1],0.0148 µM (active)
same,AC50,[2],0.00742 µM (active)
CNC(=O)c1ccccc1Sc1ccc2c(/C=C/c3ccccn3)n[nH]c2c1,AC50,[1],1.32 µM (active)
same,AC50,[2],1.48 µM (active)
same,SSMD,[6],5.16
same,cell count,[6],7390
same,plate-normalised HSF1 focus index,[6],1.18 (inactive)
COc1ccc(-c2ccc3cc(C(=O)O)ccc3c2)cc1C12CC3CC(CC(C3)C1)C2,AC50,[1],3.32 µM (active)
same,remaining NAD,[3],10 nM (inactive)
O=C(O)c1ccc(-n2nc(-c3ccccc3O)nc2-c2ccccc2O)cc1,AC50,[1],16.6 µM (active)
N[C@@H](Cc1c[nH]c2ccc(O)cc12)C(=O)O,outcome,[1],inactive
same,outcome,[2],inactive
C=CC(=O)Nc1cc2c(Nc3ccc(F)c(Cl)c3)ncnc2cc1OCCCN1CCOCC1,AC50,[1],6.61 µM (active)
same,AC50,[2],9.34 µM (active)
NCCCC(N)(C(=O)O)C(F)F (centres undefined),outcome,[1],inactive
same,outcome,[2],inactive
O=P(O)(O)C(O)(Cn1ccnc1)P(=O)(O)O,outcome,[1],inactive
same,outcome,[2],inactive
CC(C)(C)C(=O)Oc1ccc(S(=O)(=O)Nc2ccccc2C(=O)NCC(=O)O)cc1,outcome,[1],inactive
same,outcome,[2],inactive
O=c1cc(O)c(Cl)c[nH]1,outcome,[1],inactive
same,outcome,[2],inactive
N#Cc1c(N(CC(=O)O)CC(=O)O)sc(C(=O)O)c1CC(=O)O,outcome,[1],inactive
same,outcome,[2],inactive
CCC1=C[C@@H]2CN(C1)Cc1c([nH]c3ccccc13)[C@@](C(=O)OC)(c1cc3c(cc1OC)N(C)[C@H]1[C@@](O)(C(=O)OC)[C@H](OC(C)=O)[C@]4(CC)C=CCN5CC[C@]31[C@@H]54)C2,AC50,[1],0.204 µM (active)
same,AC50,[2],2.29 µM (active)
same,SSMD,[6],1.19
same,cell count,[6],6320
same,plate-normalised HSF1 focus index,[6],1.08 (inactive)
Clc1ccc(C(Cn2ccnc2)OCc2ccc(Sc3ccccc3)cc2)c(Cl)c1 (centres undefined),AC50,[1],20.9 µM (active)
same,AC50,[2],20.9 µM (active)
NC(=O)c1ncn([C@@H]2O[C@H](CO)[C@@H](O)[C@H]2O)c1N,outcome,[1],inactive
same,outcome,[2],inactive
same,remaining NAD,[3],10 nM (inactive)
same,luciferase signal,[7],16 AU (inactive)
Clc1cccc(C(c2ccc3nc[nH]c3c2)n2ccnc2)c1 (centres undefined),outcome,[2],inactive
Cc1ccc(-c2ncc(Cl)cc2-c2ccc(S(C)(=O)=O)cc2)cn1,outcome,[2],inactive
Cc1c(C)c2c(c(C)c1O)CCC(C)(COc1ccc(CC3SC(=O)NC3=O)cc1)O2 (centres undefined),outcome,[2],inactive
CCC(C)(C)c1ccc(CC(C)CN2C[C@@H](C)O[C@@H](C)C2)cc1 (some centres undefined),remaining NAD,[3],10 nM (inactive)
CC(C)(C)C(=O)OCOP(=O)(COCCn1cnc2c(N)ncnc21)OCOC(=O)C(C)(C)C,AC50,[2],18.6 µM (active)
CC(=O)O[C@@]12CO[C@@H]1C[C@H](O)[C@@]1(C)C(=O)[C@H](O)C3=C(C)[C@@H](OC(=O)[C@H](O)[C@@H](NC(=O)OC(C)(C)C)c4ccccc4)C[C@@](O)([C@@H](OC(=O)c4ccccc4)[C@H]21)C3(C)C,outcome,[2],inactive
same,remaining NAD,[3],10 nM (inactive)
